# Values joined by “and” are separate entries in the source; they are usually repeats but may differ in a detail not shown here. Equal entries are not always repeated. A number with no mark means an inactive call. Records with an inconclusive call do not appear. Active and inactive are the calls of the source. Unless noted, calls come from the whole dose curve; as a rule, active = well fitted curve in the direction sought with a large enough effect; inconclusive = small, poorly fitted or top-dose-only effect, or another doubt; inactive = no such curve, though single readings can be large; an effect the other way counts as inactive or inconclusive.
# Experiments:
# [1] = biological target: Voltage-gated inwardly rectifying potassium channel KCNH2 (Homo sapiens) (UniProt Q12809); assay: qHTS Assay for Small Molecule Inhibitors of the Human hERG Channel Activity (AID 588834);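 note: lower thallium flux fluorescence means stronger hERG block; nearly all actives have a fitted effect of over 50% in size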; note: potency is the fitted concentration of half-maximal effect
# Voltage-gated inwardly rectifying potassium channel KCNH2 (Homo sapiens), sequence (Q12809 whole entry, looked up): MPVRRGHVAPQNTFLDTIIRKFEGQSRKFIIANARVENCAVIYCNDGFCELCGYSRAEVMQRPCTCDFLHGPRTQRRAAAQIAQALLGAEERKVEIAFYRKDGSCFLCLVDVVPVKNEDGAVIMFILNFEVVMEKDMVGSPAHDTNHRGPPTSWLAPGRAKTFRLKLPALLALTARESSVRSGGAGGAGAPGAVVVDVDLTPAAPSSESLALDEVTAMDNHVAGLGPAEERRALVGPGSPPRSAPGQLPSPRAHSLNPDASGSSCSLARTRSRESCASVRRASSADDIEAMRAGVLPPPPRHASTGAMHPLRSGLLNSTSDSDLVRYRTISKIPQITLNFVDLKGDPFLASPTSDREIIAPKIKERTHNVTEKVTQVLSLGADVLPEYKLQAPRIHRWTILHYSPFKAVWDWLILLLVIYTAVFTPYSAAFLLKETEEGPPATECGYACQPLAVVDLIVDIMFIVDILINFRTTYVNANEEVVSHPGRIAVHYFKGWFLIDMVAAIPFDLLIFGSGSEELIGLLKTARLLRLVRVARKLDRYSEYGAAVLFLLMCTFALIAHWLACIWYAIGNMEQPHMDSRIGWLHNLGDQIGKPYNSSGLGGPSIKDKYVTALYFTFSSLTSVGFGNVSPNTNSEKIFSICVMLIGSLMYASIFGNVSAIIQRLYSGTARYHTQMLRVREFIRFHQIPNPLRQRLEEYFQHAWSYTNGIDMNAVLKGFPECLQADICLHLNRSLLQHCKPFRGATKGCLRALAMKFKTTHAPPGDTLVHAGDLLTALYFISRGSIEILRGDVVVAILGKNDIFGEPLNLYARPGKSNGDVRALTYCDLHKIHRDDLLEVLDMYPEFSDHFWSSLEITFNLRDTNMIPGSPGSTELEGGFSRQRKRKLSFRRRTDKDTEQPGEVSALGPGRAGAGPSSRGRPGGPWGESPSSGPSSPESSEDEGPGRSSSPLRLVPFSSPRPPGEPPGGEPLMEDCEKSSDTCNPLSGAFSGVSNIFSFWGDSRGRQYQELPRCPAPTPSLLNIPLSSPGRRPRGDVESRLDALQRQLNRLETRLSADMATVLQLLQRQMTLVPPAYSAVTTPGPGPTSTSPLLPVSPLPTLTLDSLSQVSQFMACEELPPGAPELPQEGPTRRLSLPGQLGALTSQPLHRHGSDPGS
# How it was run: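 Thallium serves as surrogate for K+ influx through BacMam-delivered hERG in U2OS cells. Compounds are added for about 10 minutes after dye loading; stimulation buffer then starts flux, monitored kinetically on FDSS.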
# [2] = system: Zika virus NS2B-NS3 protease (linked construct); assay: 384 well plate NINDS Rhodamine confirmatory qHTS for Zika virus inhibitors (AID 1347164);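 note: fluorescence from protease cleavage of Ac-LKRR-rhodamine 110 substrate; nearly all actives have a fitted effect of over 65% in size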; note: potency is the fitted concentration of half-maximal effect
# How it was run: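 Linked NS2B-NS3 protease (final 5, 30 or 60 nM) preincubated ~15 minutes with compounds, then 10 microM Ac-LKRR-Rhodamine 110 added. Fluorescence (485/538 nm) read after 25 minutes at room temperature, normalized to no-enzyme and no-inhibitor controls.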
# [3] = Tertiary RLuc qRT-PCR qHTS assay for Zika virus inhibitors (AID 1347169); note: potency is the fitted concentration of half-maximal effect; nearly all actives have a fitted effect of over 55% in size
# How it was run: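 Vero cells (1,000/well) infected with recombinant ZIKV-RLuc (Cambodian) at MOI 1-2 after compound addition, 48-72 hrs at 37 degrees C. Live-cell Renilla luciferase substrate added; luminescence read after 1-1.5 hrs.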
# [4] = qHTS profiling for inhibitors of Plasmodium falciparum proliferation (AID 504749); note: potency is the fitted concentration of half-maximal effect;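 for activity, negative = inhibition: 0% = DMSO vehicle and full inhibition = artemisinin control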; for all read-outs here: nearly all actives have a fitted effect of over 60% in size; conditions: P. falciparum in erythrocytes, SYBR Green DNA, 72 h; for activity, negative = inhibition: at 28.7 µM (top of the series)
# How it was run: (§1)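 Fluorescence of SYBR Green-bound parasite DNA, read at 485/535 nm, served as the growth measure. Infected erythrocytes were cultured with compound 72 h; artemisinin (0.29 uM) and DMSO wells defined the normalization range.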
# 7G8 = assay: as above; conditions: P. falciparum in erythrocytes, SYBR Green DNA, 72 h; series mostly up to 28.7 µM
# How it was run: as §1
# ATS95 = assay: as above; conditions: P. falciparum in erythrocytes, SYBR Green DNA, 72 h; series mostly up to 28.7 µM
# How it was run: as §1
# CP237 = assay: as above; conditions: P. falciparum in erythrocytes, SYBR Green DNA, 72 h; series mostly up to 28.7 µM
# How it was run: as §1
# CP291 = assay: as above; conditions: P. falciparum in erythrocytes, SYBR Green DNA, 72 h; series mostly up to 28.7 µM
# How it was run: as §1
# Dd2 = assay: as above; conditions: P. falciparum in erythrocytes, SYBR Green DNA, 72 h; series mostly up to 28.7 µM
# How it was run: as §1
# GB4 = assay: as above; conditions: P. falciparum in erythrocytes, SYBR Green DNA, 72 h; series mostly up to 28.7 µM
# How it was run: as §1
# W2 = assay: as above; conditions: P. falciparum in erythrocytes, SYBR Green DNA, 72 h; series mostly up to 28.7 µM
# How it was run: as §1
# [5] = biological target: Cytochrome P450 3A4 (Homo sapiens) (UniProt P08684); assay: qHTS Assay for Inhibitors and Substrates of Cytochrome P450 3A4 (AID 884); note: nearly all actives have a fitted effect of over 50% in size; note: potency is the fitted concentration of half-maximal effect
# Cytochrome P450 3A4 (Homo sapiens), sequence (P08684 whole entry, looked up): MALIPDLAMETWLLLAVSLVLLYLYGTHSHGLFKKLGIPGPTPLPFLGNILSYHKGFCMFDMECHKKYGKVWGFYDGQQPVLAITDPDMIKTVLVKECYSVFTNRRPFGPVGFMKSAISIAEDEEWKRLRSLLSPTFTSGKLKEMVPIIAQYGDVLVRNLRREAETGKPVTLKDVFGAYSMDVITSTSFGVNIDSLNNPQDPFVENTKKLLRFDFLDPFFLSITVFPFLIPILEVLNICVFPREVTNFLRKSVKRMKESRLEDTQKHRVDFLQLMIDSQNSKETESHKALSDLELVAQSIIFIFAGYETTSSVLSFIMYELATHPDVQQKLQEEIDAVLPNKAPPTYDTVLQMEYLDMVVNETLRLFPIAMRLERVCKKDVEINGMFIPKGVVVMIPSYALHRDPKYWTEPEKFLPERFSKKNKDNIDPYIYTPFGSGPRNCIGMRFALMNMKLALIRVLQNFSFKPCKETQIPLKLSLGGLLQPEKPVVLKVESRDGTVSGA
# How it was run: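 Luminescent readout of luciferin produced by CYP3A4 (20 nM) dealkylation of Luciferin-PPXE, 25 uM (its KM). NADPH-driven reaction ran 60 min at RT after 10 min compound preincubation; data scaled to 57 uM ketoconazole as 100% inhibition.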
# [6] = biological target: Ubiquitin carboxyl-terminal hydrolase 1 (Homo sapiens) (UniProt O94782); assay: Inhibitors of USP1/UAF1: Pilot qHTS (AID 504865);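 note: rhodamine fluorescence freed from ubiquitin-rhodamine substrate followed over time; top concentration of the series differs between compounds; % is set by controls: 0 for no effect and ±100 for the full control effect; nearly all actives have a fitted effect of over 35% in size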
# Ubiquitin carboxyl-terminal hydrolase 1 (Homo sapiens), sequence (O94782 whole entry, looked up): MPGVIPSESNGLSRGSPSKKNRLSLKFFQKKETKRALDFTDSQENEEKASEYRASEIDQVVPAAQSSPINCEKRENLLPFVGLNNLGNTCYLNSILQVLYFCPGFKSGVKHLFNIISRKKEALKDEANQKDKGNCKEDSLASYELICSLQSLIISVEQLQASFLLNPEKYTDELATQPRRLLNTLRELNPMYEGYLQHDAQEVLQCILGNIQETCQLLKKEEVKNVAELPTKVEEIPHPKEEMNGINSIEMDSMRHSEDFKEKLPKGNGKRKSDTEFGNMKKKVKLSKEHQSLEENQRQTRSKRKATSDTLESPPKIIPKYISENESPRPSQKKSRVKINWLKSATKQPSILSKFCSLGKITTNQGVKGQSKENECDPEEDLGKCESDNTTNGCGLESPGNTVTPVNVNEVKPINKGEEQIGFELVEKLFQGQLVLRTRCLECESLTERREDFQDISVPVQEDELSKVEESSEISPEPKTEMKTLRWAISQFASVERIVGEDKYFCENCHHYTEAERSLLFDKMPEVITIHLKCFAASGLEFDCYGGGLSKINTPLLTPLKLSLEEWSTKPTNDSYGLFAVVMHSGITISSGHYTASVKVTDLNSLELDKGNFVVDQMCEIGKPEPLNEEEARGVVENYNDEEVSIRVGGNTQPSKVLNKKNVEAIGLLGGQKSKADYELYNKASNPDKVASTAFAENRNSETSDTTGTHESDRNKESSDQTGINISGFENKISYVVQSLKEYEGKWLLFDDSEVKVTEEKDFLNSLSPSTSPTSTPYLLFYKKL
# How it was run: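 USP1/UAF1 complex at 1 nM preincubated 15 min at room temperature with compound, then Ub-Rho substrate added at 150 nM final. Fluorescence (480/540 nm) read kinetically in 50 mM HEPES pH 7.8, 0.5 mM EDTA, 1 mM TCEP, 0.1 mg/ml BSA, 0.01% Tween-20.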
# [7] = biological target: N-terminal Xaa-Pro-Lys N-methyltransferase 1 (Homo sapiens) (UniProt Q9BV86); assay: Confirmatory qHTS for Inhibitors of N-terminal methyltransferase 1 (NTMT1): MTaseGlo Assay (AID 1645874); note: nearly all actives have a fitted effect of over 65% in size; note: potency is the fitted concentration of half-maximal effect
# N-terminal Xaa-Pro-Lys N-methyltransferase 1 (Homo sapiens), sequence (Q9BV86 whole entry, looked up): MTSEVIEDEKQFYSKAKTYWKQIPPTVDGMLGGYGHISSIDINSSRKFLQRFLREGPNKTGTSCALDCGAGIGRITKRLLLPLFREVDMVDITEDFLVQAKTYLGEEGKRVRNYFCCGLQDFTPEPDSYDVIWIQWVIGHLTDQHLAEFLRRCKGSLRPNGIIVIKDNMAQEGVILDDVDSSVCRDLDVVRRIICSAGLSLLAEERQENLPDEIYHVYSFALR
# How it was run: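 SPKRIA peptide at 1 uM was methylated by 125 nM NTMT1 using 100 uM SAM over 30 min at room temperature, following a 15 min compound preincubation. Product SAH was detected luminescently.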
# [8] = biological target: Cytochrome P450 1A2 (Homo sapiens) (UniProt P05177); assay: p450-cyp1a2 (AID 410; calls by dose curve; note: potency is the fitted concentration of half-maximal effect)
# Cytochrome P450 1A2 (Homo sapiens), sequence (P05177 whole entry, looked up): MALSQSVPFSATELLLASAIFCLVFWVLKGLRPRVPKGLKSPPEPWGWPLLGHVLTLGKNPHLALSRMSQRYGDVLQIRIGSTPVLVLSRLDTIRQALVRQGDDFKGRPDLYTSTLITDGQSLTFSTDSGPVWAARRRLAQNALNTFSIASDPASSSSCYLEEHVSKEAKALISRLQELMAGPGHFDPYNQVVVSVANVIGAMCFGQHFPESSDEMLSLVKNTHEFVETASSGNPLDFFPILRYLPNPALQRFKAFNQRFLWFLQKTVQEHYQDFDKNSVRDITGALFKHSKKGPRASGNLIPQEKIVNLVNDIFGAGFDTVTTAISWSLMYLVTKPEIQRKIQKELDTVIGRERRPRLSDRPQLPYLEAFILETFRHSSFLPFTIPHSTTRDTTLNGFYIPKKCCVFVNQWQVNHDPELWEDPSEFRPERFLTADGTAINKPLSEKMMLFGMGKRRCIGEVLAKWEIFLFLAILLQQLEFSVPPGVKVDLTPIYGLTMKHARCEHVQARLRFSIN
# How it was run: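 20nM CYP1A2, 100uM Luciferin-ME (=Km), 100mM KPO4; cpd 10 min RT; +NADPH regen, 60 min RT; stop/detect 20 min; luminescence. Normalized to furafylline 57 uM = full inhibition.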
# [9] = biological target: Glucocorticoid receptor (Homo sapiens) (UniProt P04150); assay: GR-GFP Redistribution (AID 450;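 active = compounds whose dose series gives a full or clear partial fitted curve of increased nuclear translocation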; note: potency is the fitted concentration of half-maximal effect); conditions: U2OS GR-GFP nuclear translocation, laser cytometry, 2 h
# Glucocorticoid receptor (Homo sapiens), sequence (P04150 whole entry, looked up, the tested form may be a part): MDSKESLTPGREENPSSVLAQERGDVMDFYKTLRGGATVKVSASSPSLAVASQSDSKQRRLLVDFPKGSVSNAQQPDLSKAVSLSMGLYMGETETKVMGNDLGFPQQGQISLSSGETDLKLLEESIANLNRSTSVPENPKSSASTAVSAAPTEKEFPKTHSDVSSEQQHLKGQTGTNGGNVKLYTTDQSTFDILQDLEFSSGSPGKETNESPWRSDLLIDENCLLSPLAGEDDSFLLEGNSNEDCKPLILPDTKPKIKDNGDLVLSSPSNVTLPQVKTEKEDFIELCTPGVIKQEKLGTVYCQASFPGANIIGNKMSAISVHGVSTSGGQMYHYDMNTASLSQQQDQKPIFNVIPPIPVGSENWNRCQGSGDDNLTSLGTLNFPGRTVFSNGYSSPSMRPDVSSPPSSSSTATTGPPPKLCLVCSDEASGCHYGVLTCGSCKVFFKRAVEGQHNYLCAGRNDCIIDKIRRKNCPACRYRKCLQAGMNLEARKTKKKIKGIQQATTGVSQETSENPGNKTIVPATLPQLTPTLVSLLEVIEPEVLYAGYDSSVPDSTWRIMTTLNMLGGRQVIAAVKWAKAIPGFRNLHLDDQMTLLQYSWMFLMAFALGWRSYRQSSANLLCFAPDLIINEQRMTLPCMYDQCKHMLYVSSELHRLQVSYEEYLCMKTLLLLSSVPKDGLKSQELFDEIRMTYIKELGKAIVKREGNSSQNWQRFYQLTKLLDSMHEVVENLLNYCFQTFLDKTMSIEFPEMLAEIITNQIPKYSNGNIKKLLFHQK
# [10] = biological target: Glucocorticoid receptor (Homo sapiens) (UniProt P04150); assay: GR-EFC Redistribution (AID 451; calls by dose curve; note: potency is the fitted concentration of half-maximal effect); conditions: CHO-K1 GR-EFC translocation, beta-gal luminescence, 2 h
# How it was run: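 CHO-K1 cells stably expressing nuclear-localized β-gal enzyme acceptor and GR fused C-terminally to the enzyme donor fragment; ligand-driven nuclear translocation restores β-gal by complementation. Compounds titrated up to 46 uM final, 2 h at 37 °C; luminescence read.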
# [11] = biological target: Cytochrome P450 2C19 (Homo sapiens) (UniProt P33261); assay: qHTS Assay for Inhibitors and Substrates of Cytochrome P450 2C19 (AID 899); note: potency is the fitted concentration of half-maximal effect; nearly all actives have a fitted effect of over 60% in size
# Cytochrome P450 2C19 (Homo sapiens), sequence (P33261 whole entry, looked up): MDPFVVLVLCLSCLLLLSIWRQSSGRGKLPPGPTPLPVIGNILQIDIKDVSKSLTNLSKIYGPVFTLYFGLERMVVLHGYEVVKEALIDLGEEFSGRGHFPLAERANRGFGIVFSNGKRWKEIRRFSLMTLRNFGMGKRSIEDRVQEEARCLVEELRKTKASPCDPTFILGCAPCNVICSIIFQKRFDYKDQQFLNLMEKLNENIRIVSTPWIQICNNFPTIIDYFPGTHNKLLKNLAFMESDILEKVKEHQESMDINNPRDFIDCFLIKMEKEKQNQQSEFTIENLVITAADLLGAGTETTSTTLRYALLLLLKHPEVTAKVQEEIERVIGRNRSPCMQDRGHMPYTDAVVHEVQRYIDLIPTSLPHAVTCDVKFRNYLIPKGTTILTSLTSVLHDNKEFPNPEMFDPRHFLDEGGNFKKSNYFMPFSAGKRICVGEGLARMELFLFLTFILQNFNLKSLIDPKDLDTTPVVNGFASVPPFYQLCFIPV
# How it was run: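 NADPH-dependent conversion of Luciferin-H EGE (10uM, at KM) by 5nM enzyme in 50mM KPO4, 60 min at 37C following 10 min compound preincubation. Stopped with luciferin detection buffer; luminescence read after 20 min.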
# [12] = biological target: DNA dC->dU-editing enzyme APOBEC-3G (Homo sapiens) (UniProt Q9HC16); assay: qHTS for inhibitors of Vif-A3G interactions: Validation (AID 588379); note: 0% is about no effect
# DNA dC->dU-editing enzyme APOBEC-3G (Homo sapiens), sequence (Q9HC16 whole entry, looked up): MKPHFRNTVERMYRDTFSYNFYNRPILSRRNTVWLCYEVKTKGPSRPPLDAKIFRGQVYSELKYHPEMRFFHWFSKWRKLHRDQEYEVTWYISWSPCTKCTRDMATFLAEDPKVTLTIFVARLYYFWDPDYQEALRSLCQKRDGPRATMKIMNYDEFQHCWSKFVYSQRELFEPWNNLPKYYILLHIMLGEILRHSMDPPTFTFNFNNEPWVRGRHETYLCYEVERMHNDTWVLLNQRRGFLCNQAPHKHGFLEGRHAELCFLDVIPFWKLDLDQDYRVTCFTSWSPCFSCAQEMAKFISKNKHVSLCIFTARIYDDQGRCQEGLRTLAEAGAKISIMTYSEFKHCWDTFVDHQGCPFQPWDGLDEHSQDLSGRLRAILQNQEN
# How it was run: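 Yellow fluorescence (Ex 488, Em 500-530) of Vif-coexpressing HeLa A3G-eYFP cells, scanned by Acumen cytometer, reports blocked A3G degradation. Cells plated at 700/well overnight at 37 deg C before compound addition, then a further overnight compound incubation at 37 deg C.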
# [13] = biological target: Cytochrome P450 3A4 (Homo sapiens) (UniProt P08684); assay: qHTS Assay for Activators of Cytochrome P450 3A4 (AID 885); note: nearly all actives have a fitted effect of over 65% in size
# How it was run: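 CYP3A4 activity: Luciferin-PPXE O-dealkylation, 25uM substrate, 200mM KPO4, RT throughout. Read-out is luciferase luminescence; higher values reflect activation.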
smiles,measurement,setting,value
CC[C@H](C)[C@H]1O[C@]2(CC[C@@H]1C)C[C@@H]1C[C@@H](C/C=C(\C)[C@@H](O[C@H]3C[C@H](OC)[C@@H](O[C@H]4C[C@H](OC)[C@@H](O)[C@H](C)O4)[C@H](C)O3)[C@@H](C)/C=C/C=C3\CO[C@@H]4[C@H](O)C(C)=C[C@@H](C(=O)O1)[C@]34O)O2,Potency,[1],inactive
same,Potency,[2],inactive
same,Potency,[3],41.5 nM (active) and 2.62 µM (active)
O=C(CC1NCCC[C@H]1O)Cn1cnc2cc(Br)c(Cl)cc2c1=O (stereo not given in full),Potency,[4]; parasite line A,2 µM (active)
same,Potency,[4]; parasite line B,3.55 µM (active)
same,Potency,7G8,1 µM (active)
same,Potency,ATS95,2 µM (active)
same,Potency,CP237,3.55 µM (active)
same,Potency,CP291,2.69 µM (active)
same,Potency,Dd2,0.708 µM (active)
same,Potency,GB4,1.9 µM (active)
same,Potency,W2,0.675 µM (active)
CCCCC(=O)N(Cc1ccc(-c2ccccc2-c2nn[nH]n2)cc1)C(C(=O)O)C(C)C (stereo not given),Potency,[5],inactive
same,Potency,[6],inactive
same,"activity, negative = inhibition",[4]; parasite line A,9.14%
same,"activity, negative = inhibition",[4]; parasite line B,6.89%
same,Potency,7G8,11.2 µM (active)
same,Potency,ATS95,inactive
same,Potency,CP237,inactive
same,Potency,CP291,inactive
same,Potency,Dd2,inactive
same,Potency,GB4,13.5 µM (active)
same,Potency,W2,15.1 µM (active)
Cc1ccn(-c2cc(Cl)ccc2[C@@H](Oc2cc(-c3ccc(C[C@H](N)C(=O)O)cc3)nc(N)n2)C(F)(F)F)n1,Potency,[2],28.2 µM (active)
same,Potency,[3],20.8 µM (active)
Fc1ccccc1CNCc1ccc(-c2ccnc3[nH]ccc23)cc1,Potency,[7],inactive
O=C(O)c1ccc(O)c2ncc(N3CCCN(CCc4cccc5ccccc45)CC3)cc12,Potency,[2],3.55 µM (active)
same,Potency,[3],6.58 µM (active)
Clc1ccccc1CNCC1CCC(CNCc2ccccc2Cl)CC1 (stereo not given),Potency,[8],inactive
same,Potency,[9],> 46 µM
same,Potency,[10],> 46 µM
same,Potency,[11],0.794 µM (active)
same,Potency,[6],inactive
same,Potency,[12],inactive
Cc1nc2c(O)cccc2c(=O)[nH]1,Potency,[8],15.8 µM (active)
same,Potency,[9],> 46 µM
same,Potency,[10],> 46 µM
same,Potency,[11],0.398 µM (active)
same,Potency,[12],inactive
CN1CCN(CCC=C2c3ccccc3Sc3ccc(S(=O)(=O)N(C)C)cc32)CC1,Potency,[8],inactive
same,Potency,[13],inactive
same,Potency,[6],inactive
same,Potency,[1],10 µM (active)
same,Potency,7G8,5.01 µM (active)
same,Potency,ATS95,11.2 µM (active)
same,Potency,CP237,11.2 µM (active)
same,Potency,CP291,15.1 µM (active)
same,Potency,Dd2,12.6 µM (active)
same,Potency,GB4,13.5 µM (active)
same,Potency,W2,6.01 µM (active)
CS(=O)(=O)CCNCc1nc(-c2ccc3ncnc(Nc4ccc(OCc5cccc(F)c5)c(Cl)c4)c3c2)cs1,Potency,[5],2.51 µM (active)
same,Potency,[13],inactive
CCOC(=O)CCC(=O)O[C@H]1[C@H](O[C@@H]2[C@@H](C)[C@H](O[C@H]3C[C@@](C)(OC)[C@@H](O)[C@H](C)O3)[C@@H](C)C(=O)O[C@H](CC)[C@@](C)(O)[C@H](O)[C@@H](C)C(=O)[C@H](C)C[C@@]2(C)O)O[C@H](C)C[C@@H]1N(C)C,Potency,[9],> 20.6 µM
COc1cc(/C=C(\C#N)C(N)=O)cc(CSc2nc3ccccc3s2)c1O,Potency,[8],1.26 µM (active)
same,Potency,[10],> 46 µM
same,Potency,[5],3.98 µM (active)
same,Potency,[13],inactive
same,Potency,[11],3.16 µM (active)
same,Potency,[12],inactive
O=C(O)c1ccc2c3c1cccc3c(=O)n1c3ccccc3nc21,Potency,[8],15.8 µM (active)
same,Potency,[9],> 46 µM
same,Potency,[10],> 46 µM
same,Potency,[11],3.98 µM (active)
same,Potency,[6],inactive
same,Potency,[12],inactive
Nc1ncnc2c1c(I)cn2C1OC(CO)C(O)C1O (stereo not given),Potency,[5],inactive
same,Potency,[7],0.851 µM (active)
Cn1cc(C2=C(c3cn(CCCSC(=N)N)c4ccccc34)C(=O)NC2=O)c2ccccc21,Potency,[13],inactive
same,Potency,[7],6.02 µM (active)
C=C1C(=O)O[C@H]2[C@H]1CC/C(C)=C\CC[C@@]1(C)O[C@@H]21,Potency,[1],inactive
CC(C)=CCC/C(C)=C/CC/C(C)=C/CSc1ccccc1C(=O)O,Potency,[8],12.6 µM (active)
same,Potency,[9],> 46 µM
same,Potency,[13],inactive
same,Potency,[1],inactive
same,Potency,[7],39.8 µM (active)

# Reference: PubChem BioAssay (NCATS)
